# Results published in the supplement of paper PMC4022240.
# ± gives the standard deviation.
# Columns and labels:
# Test in all cases: peptide microarray binding signal (635 nm), min-max normalized on array (fraction of array maximum); higher = stronger binding
# [1] = biological target: T1, HaloTag-ATRX ADD domain (163-292)
# T1 chain: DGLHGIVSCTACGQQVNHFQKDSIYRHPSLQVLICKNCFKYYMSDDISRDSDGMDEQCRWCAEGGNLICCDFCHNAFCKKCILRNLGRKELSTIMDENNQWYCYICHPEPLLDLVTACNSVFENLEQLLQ
# Procedure, shortened: (§1)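 For each library, binding signal was taken as the triplicate-spot mean intensity and then min-max scaled. Spots of histone 13-mer peptide–cellulose conjugates on nitrocellulose, printed in triplicate with a Cy3 tracer, were probed for 1 h at 4°C with either biotin-labelled HaloTag reader fusions (10 nM to 1 μM) and streptavidin-Alexa Fluor 647 or rabbit histone antibodies (1:10,000 to 1:2,000) and anti-rabbit Alexa 647. Readout at 635 nm came from an Axon GenePix 4000B.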
# [2] = biological target: HaloTag-ING2 PHD (mouse Ing2 200-280)
# Procedure, shortened: as §1
# [3] = biological target: anti-H3K4me3 antibody ab8580
# Procedure, shortened: as §1
# [4] = biological target: anti-H3K9me3 antibody ab8898
# Procedure, shortened: as §1
# [5] = peptide region: H4 16-28, peptide modifications: H4K20me1, binder concentration: 1:2,000 dilution
# [6] = peptide region: H4 16-28, peptide modifications: H4R19me2s H4K20me2, binder concentration: 1:2,000 dilution
# [7] = peptide region: H4 16-28, peptide modifications: H4R19me2s H4K20me2, binder concentration: 1:10,000 dilution
# [8] = peptide region: H4 16-28, peptide modifications: H4R19cit H4K20me3, binder concentration: 1:2,000 dilution
# [9] = peptide region: H4 16-28, peptide modifications: H4R19cit H4K20me3, binder concentration: 1:10,000 dilution
# [10] = peptide region: H4 16-28, binder concentration: 1:2,000 dilution
# [11] = peptide region: H4 16-28, peptide modifications: H4K20ac, binder concentration: 1:2,000 dilution
# [12] = peptide region: H4 16-28, peptide modifications: H4R19me1 H4K20me3, binder concentration: 1:2,000 dilution
# [13] = peptide region: H4 16-28, peptide modifications: H4R19me1 H4K20me3, binder concentration: 1:10,000 dilution
# [14] = peptide region: H4 16-28, peptide modifications: H4R19cit H4K20me2, binder concentration: 1:2,000 dilution
# [15] = peptide region: H4 16-28, peptide modifications: H4R19cit H4K20me2, binder concentration: 1:10,000 dilution
# [16] = peptide region: H4 8-19, peptide modifications: H4R17me2s, binder concentration: 1:2,000 dilution
# [17] = peptide region: H4 8-19, peptide modifications: H4R17me2s, binder concentration: 1:10,000 dilution
# [18] = peptide region: H4 16-28, peptide modifications: H4R19me2s H4K20me1, binder concentration: 1:2,000 dilution
# [19] = peptide region: H4 16-28, peptide modifications: H4R19me2s H4K20me1, binder concentration: 1:10,000 dilution
# [20] = peptide region: H4 16-28, peptide modifications: H4K20me2, binder concentration: 1:2,000 dilution
# [21] = peptide region: H4 16-28, peptide modifications: H4R19cit, binder concentration: 1:2,000 dilution
# [22] = peptide region: H4 16-28, peptide modifications: H4R19me1, binder concentration: 1:2,000 dilution
binder,measurement,setting,value
KRHRKVLRDNIQG [H4 16-28 K R H R Kme V L R D N I Q G],peptide microarray binding signal,"[1]; peptide region: H4 16-28, peptide modifications: H4K20me1, binder concentration: 500 nM",0.000143
same,peptide microarray binding signal,"[2]; peptide region: H4 16-28, peptide modifications: H4K20me1, binder concentration: 100 nM",0.000283
same,peptide microarray binding signal,[3]; [5],7.55e-05 ± 8.5e-07
same,peptide microarray binding signal,[4]; [5],4.53e-05
KRHRKVLRDNIQG [H4 16-28 K R H Rme2s Kme2 V L R D N I Q G],peptide microarray binding signal,"[1]; peptide region: H4 16-28, peptide modifications: H4R19me2s H4K20me2, binder concentration: 50 nM",0.003511 ± 2.9e-05
same,peptide microarray binding signal,"[1]; peptide region: H4 16-28, peptide modifications: H4R19me2s H4K20me2, binder concentration: 500 nM",0.00548 ± 0.00047
same,peptide microarray binding signal,"[2]; peptide region: H4 16-28, peptide modifications: H4R19me2s H4K20me2, binder concentration: 10 nM",0.00937 ± 0.00061
same,peptide microarray binding signal,"[2]; peptide region: H4 16-28, peptide modifications: H4R19me2s H4K20me2, binder concentration: 100 nM",0.0138 ± 0.0027
same,peptide microarray binding signal,[3]; [6],0.00208 ± 0.0003
same,peptide microarray binding signal,[3]; [7],0.00325 ± 0.00014
same,peptide microarray binding signal,[4]; [6],0.000966 ± 0.00022
same,peptide microarray binding signal,[4]; [7],0.00225 ± 0.00011
KRHRKVLRDNIQG [H4 16-28 K R H Rcit Kme3 V L R D N I Q G],peptide microarray binding signal,"[1]; peptide region: H4 16-28, peptide modifications: H4R19cit H4K20me3, binder concentration: 50 nM",0.0068 ± 9.7e-05
same,peptide microarray binding signal,"[1]; peptide region: H4 16-28, peptide modifications: H4R19cit H4K20me3, binder concentration: 500 nM",0.00848 ± 0.0011
same,peptide microarray binding signal,"[2]; peptide region: H4 16-28, peptide modifications: H4R19cit H4K20me3, binder concentration: 10 nM",0.0124 ± 0.00084
same,peptide microarray binding signal,"[2]; peptide region: H4 16-28, peptide modifications: H4R19cit H4K20me3, binder concentration: 100 nM",0.018 ± 0.0027
same,peptide microarray binding signal,[3]; [8],0.00832 ± 0.0026
same,peptide microarray binding signal,[3]; [9],0.00514 ± 0.0003
same,peptide microarray binding signal,[4]; [8],0.0039 ± 0.0016
same,peptide microarray binding signal,[4]; [9],0.00369 ± 0.00012
KRHRKVLRDNIQG [H4 16-28 K R H R K V L R D N I Q G],peptide microarray binding signal,"[1]; peptide region: H4 16-28, binder concentration: 500 nM",0.000238 ± 2.5e-06
same,peptide microarray binding signal,"[2]; peptide region: H4 16-28, binder concentration: 100 nM",0.000354 ± 4.1e-06
same,peptide microarray binding signal,[3]; [10],0.000132 ± 1.5e-06
same,peptide microarray binding signal,[4]; [10],6.04e-05 ± 2.7e-06
KRHRKVLRDNIQG [H4 16-28 K R H R Kac V L R D N I Q G],peptide microarray binding signal,"[1]; peptide region: H4 16-28, peptide modifications: H4K20ac, binder concentration: 500 nM",0.000524 ± 1.1e-05
same,peptide microarray binding signal,"[2]; peptide region: H4 16-28, peptide modifications: H4K20ac, binder concentration: 100 nM",0.000354 ± 4.1e-06
same,peptide microarray binding signal,[3]; [11],0.000529 ± 9.8e-05
same,peptide microarray binding signal,[4]; [11],3.02e-05 ± 3.4e-07
KRHRKVLRDNIQG [H4 16-28 K R H Rme Kme3 V L R D N I Q G],peptide microarray binding signal,"[1]; peptide region: H4 16-28, peptide modifications: H4R19me1 H4K20me3, binder concentration: 50 nM",0.0047 ± 0.00026
same,peptide microarray binding signal,"[1]; peptide region: H4 16-28, peptide modifications: H4R19me1 H4K20me3, binder concentration: 500 nM",0.00638 ± 0.00038
same,peptide microarray binding signal,"[2]; peptide region: H4 16-28, peptide modifications: H4R19me1 H4K20me3, binder concentration: 10 nM",0.0104 ± 0.00011
same,peptide microarray binding signal,"[2]; peptide region: H4 16-28, peptide modifications: H4R19me1 H4K20me3, binder concentration: 100 nM",0.0129 ± 0.00048
same,peptide microarray binding signal,[3]; [12],0.00636 ± 0.00079
same,peptide microarray binding signal,[3]; [13],0.00867 ± 0.00021
same,peptide microarray binding signal,[4]; [12],0.0157 ± 0.0041
same,peptide microarray binding signal,[4]; [13],0.00871 ± 0.00013
KRHRKVLRDNIQG [H4 16-28 K R H Rcit Kme2 V L R D N I Q G],peptide microarray binding signal,"[1]; peptide region: H4 16-28, peptide modifications: H4R19cit H4K20me2, binder concentration: 50 nM",0.00351 ± 7.6e-05
same,peptide microarray binding signal,"[1]; peptide region: H4 16-28, peptide modifications: H4R19cit H4K20me2, binder concentration: 500 nM",0.007572 ± 7.1e-05
same,peptide microarray binding signal,"[2]; peptide region: H4 16-28, peptide modifications: H4R19cit H4K20me2, binder concentration: 10 nM",0.00812 ± 0.00016
same,peptide microarray binding signal,"[2]; peptide region: H4 16-28, peptide modifications: H4R19cit H4K20me2, binder concentration: 100 nM",0.0181 ± 0.00075
same,peptide microarray binding signal,[3]; [14],0.0008306 ± 7.4e-06
same,peptide microarray binding signal,[3]; [15],0.0016
same,peptide microarray binding signal,[4]; [14],0.000483 ± 9.2e-06
same,peptide microarray binding signal,[4]; [15],0.001211 ± 1.2e-05
KGLGKGGAKRHRK [H4 8-19 K G L G K G G A K Rme2s H R K],peptide microarray binding signal,"[1]; peptide region: H4 8-19, peptide modifications: H4R17me2s, binder concentration: 50 nM",0.00464 ± 0.00023
same,peptide microarray binding signal,"[1]; peptide region: H4 8-19, peptide modifications: H4R17me2s, binder concentration: 500 nM",0.02 ± 0.00069
same,peptide microarray binding signal,"[2]; peptide region: H4 8-19, peptide modifications: H4R17me2s, binder concentration: 10 nM",0.00173 ± 7.2e-05
same,peptide microarray binding signal,"[2]; peptide region: H4 8-19, peptide modifications: H4R17me2s, binder concentration: 100 nM",0.00184 ± 0.00024
same,peptide microarray binding signal,[3]; [16],0.000132 ± 1.5e-06
same,peptide microarray binding signal,[3]; [17],0.000685 ± 7.2e-06
same,peptide microarray binding signal,[4]; [16],0.000861 ± 4.5e-05
same,peptide microarray binding signal,[4]; [17],0.000807 ± 1.5e-05
KRHRKVLRDNIQG [H4 16-28 K R H Rme2s Kme V L R D N I Q G],peptide microarray binding signal,"[1]; peptide region: H4 16-28, peptide modifications: H4R19me2s H4K20me1, binder concentration: 50 nM",0.00379 ± 5.5e-05
same,peptide microarray binding signal,"[1]; peptide region: H4 16-28, peptide modifications: H4R19me2s H4K20me1, binder concentration: 500 nM",0.00586 ± 0.00025
same,peptide microarray binding signal,"[2]; peptide region: H4 16-28, peptide modifications: H4R19me2s H4K20me1, binder concentration: 10 nM",0.0101 ± 0.00023
same,peptide microarray binding signal,"[2]; peptide region: H4 16-28, peptide modifications: H4R19me2s H4K20me1, binder concentration: 100 nM",0.0192 ± 0.00073
same,peptide microarray binding signal,[3]; [18],0.0013 ± 1.8e-05
same,peptide microarray binding signal,[3]; [19],0.002568 ± 2.3e-05
same,peptide microarray binding signal,[4]; [18],0.000831 ± 4.3e-05
same,peptide microarray binding signal,[4]; [19],0.001614 ± 1.6e-05
KRHRKVLRDNIQG [H4 16-28 K R H R Kme2 V L R D N I Q G],peptide microarray binding signal,"[1]; peptide region: H4 16-28, peptide modifications: H4K20me2, binder concentration: 500 nM",0
same,peptide microarray binding signal,"[2]; peptide region: H4 16-28, peptide modifications: H4K20me2, binder concentration: 100 nM",0.000142 ± 1.7e-06
same,peptide microarray binding signal,[3]; [20],5.66e-05 ± 1.1e-06
same,peptide microarray binding signal,[4]; [20],1.51e-05 ± 1.7e-07
KRHRKVLRDNIQG [H4 16-28 K R H Rcit K V L R D N I Q G],peptide microarray binding signal,"[1]; peptide region: H4 16-28, peptide modifications: H4R19cit, binder concentration: 500 nM",0.000476 ± 2.1e-05
same,peptide microarray binding signal,"[2]; peptide region: H4 16-28, peptide modifications: H4R19cit, binder concentration: 100 nM",0.000283 ± 5.7e-06
same,peptide microarray binding signal,[3]; [21],9.44e-05 ± 2.1e-06
same,peptide microarray binding signal,[4]; [21],3.02e-05 ± 3.4e-07
KRHRKVLRDNIQG [H4 16-28 K R H Rme K V L R D N I Q G],peptide microarray binding signal,"[1]; peptide region: H4 16-28, peptide modifications: H4R19me1, binder concentration: 500 nM",9.52e-05 ± 1e-06
same,peptide microarray binding signal,"[2]; peptide region: H4 16-28, peptide modifications: H4R19me1, binder concentration: 100 nM",0.000425 ± 4.9e-06
same,peptide microarray binding signal,[3]; [22],0.000113 ± 2.2e-06
same,peptide microarray binding signal,[4]; [22],1.51e-05 ± 1.7e-07
